Bioassay records as filed in PubChem BioAssay.
BoNT A protease – BoNT/A light chain protease inhibitors, primary screen, biochemical, flow cytometry, MLPCN library. Botulinum neurotoxin type A light chain protease (Clostridium botulinum A str. ATCC 3502). multiplex microsphere protease substrate cleavage. inhibition, % at 10 µM. hit rate 0.17% among 360,000. AID 588499, 2011; further: plate controls were buffer without enzyme for full effect and enzyme alone for no effect
BoNT-F LC inh – BoNT/F light chain protease inhibitors, primary screen, biochemical, flow cytometry, MLPCN library. Botulinum neurotoxin type F light chain protease (Clostridium botulinum). Multiplex microsphere protease cleavage assay. inhibition, % at 10 µM. hit rate 0.22% among 360,000; in the data active means inhibition above about 35%, passing the limit was not always enough; inconclusive means no clear call, values can overlap the other calls; further: plate controls were buffer without enzyme for full effect and enzyme alone for no effect
Anthrax LF inh2 – Bacillus anthracis LF protease inhibitors, primary screen, biochemical, multiplex microsphere, MLPCN library. multiplex microsphere protease cleavage assay. AID 588501, 2011. hit rate 0.12% among 360,000. inhibition, % at 10 µM; further: plate controls were buffer without enzyme for full effect and enzyme alone for no effect
Bead autofluor – counter-screen for toxin protease inhibitors: compound fluorescence; compound autofluorescence counterscreen, microsphere flow cytometry; stronger effect = higher value; AID 624483; hit rate 3.1% among 360,000; fluorescence intensity (concentration not given with the values); in the data active means fluorescence intensity above about 16000; inconclusive means no clear call, values can overlap the other calls
An asterisk follows results filed as active. Compounds with a hit are over-represented: about 3.5% of the library has one in this group of screens. Unless noted, no stated cut-off is given here; in the data, active means inhibition above about 30%; inconclusive means no clear call, values can overlap the other calls; inactive means below that.

Results for O=C(N1CCOCC1)n1cnc2ccccc21 ?
BoNT A protease: 0; BoNT-F LC inh: -5; Anthrax LF inh2: -3; Bead autofluor: 5975

What do the screens show for `O=C(Nc1cccc(O)c1)c1ccc(Br)cc1`?
BoNT A protease: 3; BoNT-F LC inh: 4; Anthrax LF inh2: -7; Bead autofluor: 21990*

How did O=C(CN1C(=O)CCSc2ccccc21)Nc1ccc2c(c1)OCCO2 do in these assays?
BoNT A protease: -1; BoNT-F LC inh: -7; Anthrax LF inh2: -7; Bead autofluor: 16584*

Results for COc1ccc(Nc2c(CCc3ccccc3)nc3nc(C)cc(C)n23)cc1 ?
BoNT A protease: -1; BoNT-F LC inh: -9; Anthrax LF inh2: 0; Bead autofluor: 4647

How did CCc1ccc(C(=O)NNC(=S)Nc2ccc(S(N)(=O)=O)cc2)s1 do in these assays?
BoNT A protease: 0; BoNT-F LC inh: 4; Anthrax LF inh2: -8; Bead autofluor: 4067

How did COc1ccc(NC(=O)C2(C)CCN2C(=O)Cc2ccc(Cl)cc2Cl)cc1OC (stereo not drawn) do in these assays?
BoNT A protease: 0; BoNT-F LC inh: 2; Anthrax LF inh2: -7; Bead autofluor: 3831

What do the screens show for `Cc1nnc(-c2cnn(C)c2N)n1Cc1ccccc1`?
BoNT A protease: 0; BoNT-F LC inh: -12; Anthrax LF inh2: 0; Bead autofluor: 3944

How did CCOC(=O)C1(Cc2ccc(OC)cc2)CCN(C(=O)[C@@H]2CCCN2C(C)=O)CC1 do in these assays?
BoNT A protease: -2; BoNT-F LC inh: -4; Anthrax LF inh2: -1; Bead autofluor: 5310

What do the screens show for `CCC(C)NC(=O)c1ccc(COc2ccccc2Cl)cc1` (stereo not drawn)?
BoNT A protease: -7; BoNT-F LC inh: -10; Anthrax LF inh2: 1; Bead autofluor: 21804*

What do the screens show for `COc1cc(NC(=O)c2cccc3c2C(=O)N(C2CCCCC2)C3)cc(OC)c1OC`?
BoNT A protease: -1; BoNT-F LC inh: -4; Anthrax LF inh2: -4; Bead autofluor: 4180

What do the screens show for `CCOc1cccc2cc(C(=O)N3CCN(C/C=C/c4ccccc4)CC3)c(=O)oc12`?
BoNT A protease: inconclusive; BoNT-F LC inh: 0; Anthrax LF inh2: -4; Bead autofluor: 16172*

How did CCN1CNC(=S)N(c2cccc(C)c2C)C1 do in these assays?
BoNT A protease: inconclusive; BoNT-F LC inh: -3; Anthrax LF inh2: -2; Bead autofluor: 20115*

What do the screens show for `CCc1ccc(-c2nc(CS(=O)CC(=O)NCc3ccc4c(c3)OCO4)c(C)o2)cc1` (stereo not drawn)?
BoNT A protease: 5; BoNT-F LC inh: 7; Anthrax LF inh2: 10; Bead autofluor: 4241

How did CC(=O)c1cc(NC(=O)c2ccc(Cl)cc2)c(=O)oc1/C=C/N(C)C do in these assays?
BoNT A protease: inconclusive; BoNT-F LC inh: 1; Anthrax LF inh2: 2; Bead autofluor: 25493*

How did CCn1c(CNC(=O)c2ccco2)nnc1SCC(=O)Nc1cc(F)ccc1C do in these assays?
BoNT A protease: 1; BoNT-F LC inh: 6; Anthrax LF inh2: 0; Bead autofluor: 5452

Results for Cn1cc(CNC(=O)C23CC4CC(CC(C4)C2)C3)cn1 ?
BoNT A protease: 3; BoNT-F LC inh: 36*; Anthrax LF inh2: 8; Bead autofluor: 3911

What do the screens show for `Cn1c(CCNC(=O)c2ccccc2)nc2cc(NC(=O)C3CCCCC3)ccc21`?
BoNT A protease: 3; BoNT-F LC inh: 2; Anthrax LF inh2: -1; Bead autofluor: 18656*

Results for O=C(Nc1ccon1)c1ccc2c(c1)OCO2 ?
BoNT A protease: inconclusive; BoNT-F LC inh: 0; Anthrax LF inh2: 2; Bead autofluor: 16433*

Results for O=C(N1CCOCC1)n1nnc2ccccc21 ?
BoNT A protease: -1; BoNT-F LC inh: -2; Anthrax LF inh2: 0; Bead autofluor: 22842*

How did COc1ccc(CN2CCCC(C(=O)N3CCCCC3)C2)c(OC)c1 (stereo not drawn) do in these assays?
BoNT A protease: 0; BoNT-F LC inh: 2; Anthrax LF inh2: -17; Bead autofluor: 3846

How did CCOC(=O)c1sc(-c2ccc(F)cc2)cc1N do in these assays?
BoNT A protease: -5; BoNT-F LC inh: -9; Anthrax LF inh2: -2; Bead autofluor: 25606*

Results for CC1CCCCN1C(=O)c1ccc(S(=O)(=O)N2CCCCC2C)cc1 (stereo not drawn) ?
BoNT A protease: -1; BoNT-F LC inh: 3; Anthrax LF inh2: 2; Bead autofluor: 3000

How did CCCC(=O)Nc1c(-c2ccccc2)[nH][nH]c1=O do in these assays?
BoNT A protease: 0; BoNT-F LC inh: -4; Anthrax LF inh2: -6; Bead autofluor: 6413

How did COCCOC(=O)c1c(C)n(C)c2ccc(OC(=O)c3ccco3)cc12 do in these assays?
BoNT A protease: inconclusive; BoNT-F LC inh: 2; Anthrax LF inh2: -4; Bead autofluor: 22026*

What do the screens show for `O=C(c1ccc(COc2ccc(Cl)cc2)o1)N1N=C(C(F)F)CC1(O)C(F)F` (stereo not drawn)?
BoNT A protease: -1; BoNT-F LC inh: -7; Anthrax LF inh2: 0; Bead autofluor: 1977

How did Cc1[nH]n(C(N)=S)c(=O)c1N=Nc1ccc(S(=O)(=O)N2CCCCCC2)cc1 do in these assays?
BoNT A protease: inconclusive; BoNT-F LC inh: -12; Anthrax LF inh2: -3; Bead autofluor: 21910*

How did O=C(Nc1cccc(O)c1)c1ccc(Br)c(S(=O)(=O)N2CCCCC2)c1 do in these assays?
BoNT A protease: -4; BoNT-F LC inh: -6; Anthrax LF inh2: -3; Bead autofluor: 24544*

How did CC(C)Cn1cc(C(=O)N2CCN(c3ccccn3)CC2)c2c3ccccc3n(C)c2c1=O do in these assays?
BoNT A protease: 1; BoNT-F LC inh: 4; Anthrax LF inh2: 0; Bead autofluor: 16320*

Results for CN(C)/C=C/C(=O)c1cccc(Cl)c1 ?
BoNT A protease: -1; BoNT-F LC inh: -5; Anthrax LF inh2: -4; Bead autofluor: 16675*

Results for COc1ccc(CCN2CC3=C(C2=O)C(c2ccccc2)NC(=O)N3C)cc1OC (stereo not drawn) ?
BoNT A protease: -2; BoNT-F LC inh: -7; Anthrax LF inh2: -3; Bead autofluor: 7179

Results for Cc1ccc(C)c(NC(=S)NNC(=O)c2csc(C(C)C)c2)c1 ?
BoNT A protease: 1; BoNT-F LC inh: -3; Anthrax LF inh2: 1; Bead autofluor: 22879*

What do the screens show for `C/C(=N\NC(=O)c1ccccc1O)c1c(O)cc(C)oc1=O`?
BoNT A protease: 11; BoNT-F LC inh: 17; Anthrax LF inh2: 3; Bead autofluor: 17536*

What do the screens show for `CCCN(CC(=O)Nc1ccccc1C)C(=O)CSc1ccccc1C`?
BoNT A protease: 2; BoNT-F LC inh: 7; Anthrax LF inh2: -3; Bead autofluor: 3978

Results for Nc1c(C(=O)c2ccccc2)oc2ccccc12 ?
BoNT A protease: -1; BoNT-F LC inh: 7; Anthrax LF inh2: -2; Bead autofluor: 3626
